Imprint erasure = qHTS Assay for Compounds that Induce Erasure of Genomic Imprints; mouse ES Peg3-LacZ reporter, beta-gal luminescence, 40 h; Potency, µM (titrated, usually from 60.7 µM), without a hit: top-dose activity change, positive = activation, most hits filed as activators; actives 0.02% (n = 110,000); AID 1948, 2009
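Each well holds 300 Peg3LacZ-Neo (maternal) female ES cells incubated 40 h at 37C, 5% CO2. LacZ is measured by BetaGlo luminescence, with AC50 and maximum efficacy derived from dose-response curves.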
IkB sig inh = IkB Signaling | actives 0.04% (n = 110,000) | Potency, µM (series often up to 57.1 µM), for inactives: top-dose IkBa stabilization activation | ABC-DLBCL IkBa-CBG/CBR dual luciferase ratio, 4 h; response scale: scaled: untreated 0%, proteasome inhibitor 100%; active = well fitted curve in the direction sought with a large enough effect in the signal ratio, not every such curve was filed as active; inconclusive = small, poorly fitted or top-dose-only effect, or a change in a side signal; the % refers to the signal ratio;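 note: the direction sought is a rising ratio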
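Curves were fitted separately to fusion (green), unfused (red) and ratio luminescence, then classed by r2, magnitude and activity. Cells: OCI-Ly3, 4 h compound plus doxycycline at 37C; 10 uM MG-132 defined full response.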
p53ts 39C kill = qHTS Screen for Compounds that Selectively Target Cancer Cells with p53 Mutations: Cytotoxicity of p53ts Cells at the Nonpermissive Temperature; H1299-p53A138V viability at 39C, ATP luminescence, 24 h; Potency, µM (titrated, usually from 46.1 µM), for inactives: top-dose activity change, negative = cell killing, usual class: cytotoxic; actives 1.5% (n = 130,000); note: % is set by controls: 0 for no effect and ±100 for the full control effect; nearly all actives have a fitted effect of over 55% in size
p53ts 32C kill = qHTS Screen for Compounds that Selectively Target Cancer Cells with p53 Mutations: Cytotoxicity of p53ts Cells at the Permissive Temperature; H1299-p53A138V at 32C, ATP luminescence viability, 24 h; Potency, µM (highest dose often 46.1 µM), for inactives: at the highest dose activity change, negative = cytotoxicity, most hits filed as cytotoxic; actives 0.93% (n = 130,000);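 note: 0% = DMSO and -100% = full killing by reference compound; nearly all actives have a fitted effect of over 55% in size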
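ATP-content luminescence (ATPlite) read-out after 24 h compound exposure at 32C in H1299-p53A138V cells (600/well). Tested up to 46 uM. Normalized to DMSO (0%) and 100 uM tamoxifen (100% killing); Hill-fit AC50.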
The depositor's hits bear a star; ? = inconclusive; · = no result given; ! = not active in a repeat; [ ] = remark or other dose. An excerpt weighted towards active compounds, which were near 1.7% of everything screened. Unless noted, calls come from the whole dose curve; as a rule, active = well fitted curve in the direction sought with a large enough effect; inconclusive = small, poorly fitted or top-dose-only effect, or another doubt; inactive = no such curve, though single readings can be large; an effect the other way counts as inactive or inconclusive. Potency is the fitted concentration of half-maximal effect.

SMILES	Imprint erasure	IkB sig inh	p53ts 39C kill	p53ts 32C kill
Cc1ccc(Nc2cc(C)nc3nc(Cc4ccc(Cl)cc4)nn23)cc1	-13%[10.9 µM]	?	-14%	71%
Cc1c2cccc(Sc3ccccc3)c2c2c3c(cccc13)[S+](c1ccccc1)C2 (centres undefined)	9%[10.9 µM]	0%[11.4 µM]	6%[9.22 µM]	5%[9.22 µM]
CCOc1ccccc1CNC(=O)c1oc2ccc3c(c2c1C)C(=O)CC(C)(C)O3	-17%[10.9 µM]	-1%	-20%	0%
Cn1cc(S(=O)(=O)N2CCCC2)cc1C(=O)Nc1ccc(C(F)(F)F)cc1	-4%[10.9 µM]	1%	-20%	-4%
O=C1C(=O)N(Cc2ccc(Cl)c(Cl)c2)c2ccccc21	-32%	?	6.3µM*	?
CN=c1scc(C)n1/N=C/c1ccc(O)cc1O	-81%	?	5µM*	5µM*
Cc1cc(N2CCN(C)CC2)nc2ccc(NC(=O)Nc3cccc(Cl)c3)cc12	10%[10.9 µM]	-5%	25µM*	?
CCc1ccc(Nc2cc(C)nc3nc(Cc4ccc(Cl)cc4)nn23)cc1	-14%[10.9 µM]	?	20µM*	-12%
CCCc1nc2ccccc2c(=O)n1/N=C/c1ccc(O)cc1O	-12%	-3%	-5%	6%
COc1ccc(-c2coc3cc(O)cc(O)c3c2=O)cc1	-59%	-2%[11.4 µM]	?	?
Cc1cc(=O)n2[nH]c(-c3ccc(F)cc3)nc2n1	-81%	?	10µM*	13µM*
COc1ccc(CC(=O)NCCc2csc(-c3ccc(C(F)(F)F)cc3)n2)cc1	14%[10.9 µM]	3%	-17%	7%
CC(C)N(CCC(=O)c1ccc2ccccc2c1)Cc1ccccc1	-34%	?	32µM*	20µM*
COc1ccc(CCN(C)CCCOc2ccc(S(=O)(=O)c3[nH]c4ccccc4c3C(C)C)cc2)cc1OC	-29%	?	13µM*	25µM*
O=C1CCSC2(C(=O)N(Cc3ccc(F)cc3)c3ccccc32)N1c1cccc(F)c1 (centres undefined)	2%[10.9 µM]	-4%	28%	-3%
Cc1cc(Cl)ccc1OCC(=O)N1CCC(c2nc3ccccc3s2)CC1	-11%[10.9 µM]	?	-20%	?
CCn1c(=O)cc(OCC(=O)Nc2cc(OC)c(OC)c(OC)c2)c2ccccc21	13%[10.9 µM]	?	-7%	-3%
COc1ccccc1NC(=O)CCn1cnc2ccccc2c1=O	?	4%	-21%	7%
COCc1nnc(NC(=O)c2sc3ccccc3c2Cl)s1	-62%	?	16µM*	?
COc1ccc(OC)c(S(=O)(=O)Nc2ccc(O)c3ccccc23)c1	-28%	?	10µM*	?
COc1ccc(C/C(O)=C(\C#N)c2nc3ccccc3s2)cc1	-7%	?	13µM*	?
CC1CCCN(C(=O)CSc2c3c(nc4cc(Cl)ccc24)CCCC3)C1 (centres undefined)	-14%[10.9 µM]	9%	?	25µM*
O=c1c(-c2ccc(O)cc2)coc2cc(O)cc(O)c12	-31%	?	?	10µM*!
Oc1ccc(Nc2nc(-c3ccc(Cl)cc3)nc3ccccc23)cc1	8%[10.9 µM]	?	16µM*	?
COc1ccc2[nH]cc(CCNc3ncncc3-c3ccoc3)c2c1	-16%	?	8%	10%
SMILES	Imprint erasure	IkB sig inh	p53ts 39C kill	p53ts 32C kill
COc1ccc(NC(=O)c2cc3nc(-c4ccc(C)c(C)c4)cc(C(F)(F)F)n3n2)cc1	-8%[10.9 µM]	12%	10µM*	-1%
Clc1ccc(-c2nnc(-c3ccc(Br)o3)o2)c(Cl)c1	-33%	-3%	-29%	-20%
Oc1c(Br)cc(Br)c2cccnc12	-30%	·	7.9µM*	?
C=CCSCC(N)C(=O)O (centres undefined)	8%	·	4%	2%
Fc1ccc(-c2nnc(-c3ccc(Cl)cc3Cl)o2)cc1	-50%	?	13µM*	5µM*
Cc1cccc(CSc2ncc(CO)n2Cc2ccc(F)cc2)c1	6%[10.9 µM]	?	-7%	5%
COc1ccc(-c2cc(C(F)(F)F)nc(SCCC(=O)Nc3cc(C)ccc3O)n2)cc1	-3%[10.9 µM]	?	10µM*	-1%
CN1CCN(Cc2c(O)ccc3occ(C(=O)c4ccccc4)c23)CC1	-6%	0%	1%	1%
COc1ccc(C(=O)Nc2nnc(-c3ccccc3)o2)cc1OC	-15%	?	-25%	-10%
CC1(C)CC(=O)c2sc(NC(=O)CN3CCCCC3)nc2C1	23%	1%	8%	6%
Cc1sc2ncnc(Sc3nnnn3-c3ccc(Cl)cc3)c2c1C	-20%	?	5µM*	10µM*
O=C(NCc1cccnc1)C1CCN(Cc2cc3ccccc3n2Cc2cccc(Cl)c2)CC1	-4%[10.9 µM]	?	13µM*	21%
COC(=O)[C@H]1[C@@H]2C[C@H]3c4[nH]c5ccccc5c4CCN3C[C@@H]2CC[C@@H]1O	-12%	?	-14%	-15%
Clc1ccc(-c2nnc(NC3=NCCCCC3)o2)cc1	-80%	?	13µM*	13µM*
CCOc1ccccc1NC(=O)c1nn(C)c2c1CSc1ccccc1-2	15%[10.9 µM]	-2%	16µM*	-1%
CC(C)(C)OC(=O)N1CCC(c2c(C(=O)NCCN3CCC(Cc4ccccc4)CC3)cnn2-c2cccc(Cl)c2)CC1	-23%[10.9 µM]	?	20µM*	?
Cc1ccc(Cl)cc1N1CCN(CCCNC(=O)c2ccc3nc(N4CCCCC4)sc3c2)CC1	-22%[10.9 µM]	?	-4%	-2%
Cc1c(-c2ccc(O)cc2)nn(-c2ccc(O)cc2)c1-c1ccc(OCCN2CCCCC2)cc1	-22%	?	32µM*	?
COc1ccc(OCCn2c(=N)n(CCO)c3ccccc32)cc1	-13%	2%	-17%	-2%
CCCc1nc2ccccc2c(=O)n1/N=C/c1ccc(O)cc1	-13%	4%	-7%	12%
O=C(Cn1cnc2onc(-c3ccc(Cl)cc3)c2c1=O)Nc1ccc(F)cc1	-11%[10.9 µM]	?	?	2%
CCc1ccc(-n2nc(CO)c(C(=O)NCC(c3ccccc3)c3ccccc3)n2)cc1	-4%[10.9 µM]	0%	-26%	-1%
COc1cccc(NS(=O)(=O)c2ccc3[nH]c4c(c3c2)CCCCCC4)c1	-11%[10.9 µM]	?	20µM*	14%
CCN(CC)c1ccc(C(=O)Nc2cccc(F)c2)cc1	-66%	-1%	?	13µM*
CNS(=O)(=O)c1ccccc1C(=N)c1ccccc1	-4%[10.9 µM]	1%[11.4 µM]	-9%[9.22 µM]	3%[9.22 µM]
CCN1CCN(c2cc(C)c3cc(NC(=O)c4cc(Br)ccc4Cl)ccc3n2)CC1	-10%[10.9 µM]	?	13µM*	?
O=C1c2ccccc2C(=O)C1c1ccncc1	-94%	6%	3.2µM*	3.2µM*
COc1ccc(CSc2nc3ncccc3[nH]2)cc1	·	·	·	16µM*
Nc1nc(Nc2ccccc2)nc2ccccc12	-87%	?	2.5µM*	4µM*
Cc1ccc(/C=C/c2onc(C)c2S(=O)(=O)N2CCC(C(=O)N3CCN(c4ccccc4F)CC3)CC2)cc1	-21%[10.9 µM]	0%	-13%	7%
